The text below walks through data of PubChem BioAssay.

Where “and” joins values, the source holds several entries; their conditions need not be identical. Equal entries are not always repeated. Calls of active or inactive are those of the source.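 Rule for the calls, unless noted: active = inhibition at or above 50% relative to wild type and mutant plate controls; inactive = inhibition below 50%.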

Assay [1] can be described thus: inhibitors of TNFa-induced NFkB p65 translocation, primary screen, imaging, HUVEC, MLSMR starter and 10KST1 sets (AID 438;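 active = inhibition above 20% together with a positive visual image hit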;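 note: compound added about 3h40 before a 20 min TNFalpha stimulation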;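 for inhibition: signal is the nuclear over cytoplasmic p65 intensity ratio per well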). The following applies: HUVEC TNFa-induced p65 nuclear translocation; cell count: measured here: nuclei count (cytotoxicity indicator), at 2.08 µM; inhibition: at 2 µM, stronger effect = higher value, 0% TNFa-plus-vehicle, 100% no-TNFa wells.
The nature of assay [2]: inhibitors of mutant huntingtin aggregation, primary screen, imaging, exon1htt(103Q)mCFP cells, high-content imaging (AID 483;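 active = visual image review flags a hit and inhibition of aggregation exceeds 20%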;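 note: compound exposure lasted 3 days before fixation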;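 for nuclei count: percent of the per-plate median nuclei count of sample wells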). The following applies: exon1htt(103Q)mCFP cell line, aggregate imaging, at 2 µM; inhibition of aggregation: stronger effect = higher value; nuclei count: measured here: cell count, toxicity.
Assay [3] can be described thus: inhibitors of E-selectin induction by TNFa, primary screen, imaging, HUVEC, immunofluorescence, MLSMR starter and 10KST1 sets (AID 487;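 active = visually confirmed hit in the image check and inhibition above 20%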;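 for inhibition: signal is fraction of cell area covered by stained E-selectin grains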;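 for nuclei count: 100% = median nuclei count of all wells on the same plate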). The note with it: HUVEC TNFalpha-induced E-selectin immunofluorescence imaging, at 2 µM; inhibition: stronger effect = higher value; nuclei count: measured here: cell number, toxicity.
A short description of assay [4]: DUSP6 inhibitors restoring Erk phosphorylation by chemical complementation, primary imaging in DUSP6-transfected HeLa (AID 609;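 active = compounds giving at least 50% inhibition in the cell-based MKP-3 phosphatase rescue imaging test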;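 for inhibition: phospho-Erk level distribution per well compared with pooled transfected vehicle control wells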). The note with it: HeLa MKP-3 transfected, phospho-Erk imaging KS statistic, at 10 µM, cells stimulated with TPA for 15 min.
Assay [5] deals with Dual specificity protein phosphatase 6 (Homo sapiens) (UniProt Q16828). The description is as above. The note with it: HeLa MKP-3 transfected, phospho-Erk imaging KS statistic; at 10 µM; stronger effect = higher value; cells stimulated with TPA for 15 min.
Sequence of Dual specificity protein phosphatase 6 (Homo sapiens) (Q16828 whole entry, looked up): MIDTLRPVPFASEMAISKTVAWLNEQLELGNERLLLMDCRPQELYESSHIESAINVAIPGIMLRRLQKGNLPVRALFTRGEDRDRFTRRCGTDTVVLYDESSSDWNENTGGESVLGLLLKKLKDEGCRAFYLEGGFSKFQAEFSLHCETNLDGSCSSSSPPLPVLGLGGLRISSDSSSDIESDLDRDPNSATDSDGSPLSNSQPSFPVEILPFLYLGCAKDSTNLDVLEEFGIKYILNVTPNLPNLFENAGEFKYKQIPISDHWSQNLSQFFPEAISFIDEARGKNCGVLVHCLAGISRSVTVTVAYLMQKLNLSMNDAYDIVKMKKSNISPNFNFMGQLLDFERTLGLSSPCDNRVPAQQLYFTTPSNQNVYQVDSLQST
Assay [6] deals with Voltage-gated potassium channel subunit beta-2 (Rattus norvegicus) (UniProt P62483). Nature of the assay: KvBeta enzyme negative modulators, primary screen, biochemical, NADPH fluorescence (AID 622;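 active = fluorescence slope higher than the sample average by over 3 SD, cut at about -0.22 in these data, passing the limit was not always enough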;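 note: slope of raw intensity against log time taken from 70 to 1610 s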). The following applies: recombinant KvBeta, 4-cyanobenzaldehyde reduction, at 10 µM, stronger effect = higher value.
Sequence of Voltage-gated potassium channel subunit beta-2 (Rattus norvegicus) (P62483 whole entry, looked up): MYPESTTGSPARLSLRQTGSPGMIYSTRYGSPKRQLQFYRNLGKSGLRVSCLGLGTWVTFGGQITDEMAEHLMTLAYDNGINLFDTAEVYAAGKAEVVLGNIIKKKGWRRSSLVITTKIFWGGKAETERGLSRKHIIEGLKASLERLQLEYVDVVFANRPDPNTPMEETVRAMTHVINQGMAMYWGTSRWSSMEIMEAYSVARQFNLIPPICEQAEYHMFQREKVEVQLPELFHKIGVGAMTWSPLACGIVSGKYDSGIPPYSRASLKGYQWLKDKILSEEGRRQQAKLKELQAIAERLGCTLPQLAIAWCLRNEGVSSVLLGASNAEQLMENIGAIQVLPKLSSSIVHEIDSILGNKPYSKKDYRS
Assay [7] shares this target. Description: KvBeta positive modulators, primary screen, biochemical, NADPH fluorescence (AID 623;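 active = NADPH fluorescence slope more negative than the mean of all samples by about 3 SD, 99.7% confidence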;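 note: fluorescence intensity change per second fitted from 20 to 320 s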). The following applies: Recombinant KvBeta, NADPH fluorescence decrease slope, 10 min; at 10 µM; stronger effect = lower value.
In assay [8] the target is Alpha-2C adrenergic receptor (Homo sapiens) (UniProt P18825). Description: modulators of alpha2C/GIRK thallium flux, primary screen, cell-based, HEK293 alpha2C/GIRK1/2 (AID 624;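 active = fluorescence slope after compound addition differing from the mean of all screened samples at 99.7% confidence, in either direction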;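 note: slope of fluorescence ratio to pre-addition baseline per second over 15 to 24 s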). The note with it: thallium flux BTC fluorescence, at 10 µM, actives lie on both sides.
Sequence of Alpha-2C adrenergic receptor (Homo sapiens) (P18825 whole entry, looked up): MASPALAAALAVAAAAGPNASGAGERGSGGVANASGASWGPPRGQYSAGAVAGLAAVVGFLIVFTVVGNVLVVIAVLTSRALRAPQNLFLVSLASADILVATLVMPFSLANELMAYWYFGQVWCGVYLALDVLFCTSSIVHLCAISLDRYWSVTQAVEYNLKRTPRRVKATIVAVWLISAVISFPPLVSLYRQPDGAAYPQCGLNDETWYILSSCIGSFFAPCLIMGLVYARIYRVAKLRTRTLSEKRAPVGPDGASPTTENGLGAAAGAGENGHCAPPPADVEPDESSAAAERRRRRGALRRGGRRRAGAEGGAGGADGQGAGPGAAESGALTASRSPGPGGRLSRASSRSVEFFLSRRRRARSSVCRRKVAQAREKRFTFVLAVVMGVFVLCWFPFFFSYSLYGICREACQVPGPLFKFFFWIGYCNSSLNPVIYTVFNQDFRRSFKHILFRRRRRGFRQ
Assay [9] can be described thus: inhibitors of larval lipid processing in zebrafish, primary screen, whole organism, PED6 fluorescence, gall bladder and intestine (AID 686;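 active = a full or partial loss of lipid-probe fluorescence in the fish gall bladder, intestine or both, judged by eye; inactive = no fluorescence loss, or compound toxic to the fish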;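 note: larvae 5 to 7 days old with five fish per well; signal comes from phospholipase A2 cleavage of quenched PED6 carried via bile; overnight exposure to compound and PED6 before scoring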). The note with it: Zebrafish larvae PED6 lipid processing, fluorescence scoring; screened at 20 µM (by protocol).
A short description of assay [10]: inhibitors of Chlamydomonas gravitaxis, primary screen, whole organism, Chlamydomonas reinhardtii, WT vs cilia-less mutant, absorbance, 96-well (AID 463189).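 Note: 0% = wild type cc124 cells in DMSO and 100% = ciliumless bld1 mutant cells.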 The following applies: OD600 absorbance, 2 days, at 10 µM, stronger effect = higher value.
Assay [11] is described as follows: inhibitors of Sendai virus-induced IRF3 signaling, primary screen, TLR/RLR signaling modifier project, cell-based, Sendai virus stimulus, luciferase, 10K MLSCN set (AID 602276;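 active = inhibition at or above 50% at 10 µM; inactive = inhibition below 50%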;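 note: firefly luciferase from ISG56 promoter only with Renilla not read in this screen; 0% = Sendai virus plus DMSO and 100% = medium plus DMSO without virus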). The following applies: HEK293 RL24 IRF3 luciferase reporter, at 10 µM, stronger effect = higher value.
Assay [12] is described as follows: inhibitors of poly I:C-induced TLR3 signaling, primary screen, cell-based, poly I:C stimulus, luciferase, 10K MLSCN set (AID 602277;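 active = inhibition of the reporter signal at or above 50%; inactive = inhibition below 50%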). The following applies: HEK293-TLR3 RL24 IRF3 luciferase reporter, at 10 µM, stronger effect = higher value. In general terms: A reporter such as luciferase makes a cellular process visible.
Setting [13] is: measured here: cell density z-score.
Where [14] appears, read: measured here: nuclear c-Myc green intensity z-score.
The mark [15] stands for this setting: measured here: nuclear pErk red intensity z-score, stronger effect = higher value.

Take `COc1ccc(CCN(C)CCCC(C#N)(c2cc(OC)c(OC)c(OC)c2)C(C)C)cc1OC` (stereo not given): the cell count in [1] turned out to be 602. The inhibition – broadly, the change of the read-out against control, counted positive when it falls – in [1] is 1.1% (inactive); in assay [3] it was -34.1% (inactive); in [5] it was 30.1% (inactive); in assay [10] it was 4.56% (inactive) and -3.63% (inactive); in [11], 3.72% (inactive); in assay [12] it was 17% (inactive). The inhibition of aggregation in assay [2] was 6% (inactive). The nuclei count in assay [2] was found to be 88.6%; in assay [3] it was 114%. Moreover, the figures for the z-score in assay [4] (setting [13]), in [4] (setting [14]) and in assay [4] (setting [15]) were 2.13, 0.829 and -0.736, respectively. The fluorescence slope in assay [6] is -0.466 (inactive). Moreover, in assay [7], the NADPH fluorescence slope was -1e-05 (inactive). The slope in [8] is 0.00502 (inactive). The outcome in assay [9] was inactive.

Regarding `C[C@]12CCC(=O)C=C1CC[C@@H]1[C@@H]2[C@@H](O)C[C@@]2(C)[C@H]1CC[C@]2(O)C(=O)COC(=O)CCC(=O)O`, the cell count in assay [1] is 638 and 636. For the same molecule, the inhibition in assay [1] was 1.3% (inactive) and -6.2% (inactive); in assay [3], -73.5% (inactive) and -140% (inactive); in assay [5], 7.39% (inactive) and 11.3% (inactive); in [10], 1.85% (inactive) and -7.48% (inactive) and -3.81% (inactive); in [11] it was 5.11% (inactive) and 1.12% (inactive); in assay [12] it was 30.2% (inactive) and 30.8% (inactive). The inhibition of aggregation in assay [2] is -14.6% (inactive) and 5.9% (inactive). Also, the nuclei count is 81.4% and 75.3% in [2]; 113% and 141% in assay [3]. For the same molecule, the z-score in assay [4] (setting [13]) was -0.295 and 0.975; in assay [4] (setting [14]), -0.899 and -0.385; in [4] (setting [15]), -0.0646 and -0.0458. The fluorescence slope in [6] was -0.492 (inactive) and -0.463 (inactive). Also, the NADPH fluorescence slope in assay [7] was -9e-05 (inactive) and -1.6e-05 (inactive). Besides, in assay [8], the slope was 0.00441 (inactive) and 0.00453 (inactive). In addition, the call in assay [9] was inactive.

`CCC[C@@H]1C[C@@H](C(=O)N[C@H]([C@@H](C)O)[C@H]2O[C@H](SC)[C@H](O)[C@@H](O)C2O)N(C)C1` (stereo not given in full): the cell count in assay [1] worked out at 619. Further, the inhibition was -4.3% (inactive) in assay [1]; -57.7% (inactive) in assay [3]; 8% (inactive) in assay [5]; 35.8% (inactive) in assay [10]; 19.5% (inactive) in assay [11]; 27.3% (inactive) in assay [12]. Moreover, the inhibition of aggregation in assay [2] was 2.3% (inactive). The nuclei count was determined as 101% in assay [2] and 123% in assay [3]. Further, the z-score in [4] (setting [13]) was -0.311; in assay [4] (setting [14]), -0.277; in assay [4] (setting [15]), 0.417. Besides, the fluorescence slope in assay [6] is -0.465 (inactive). For the same molecule, the NADPH fluorescence slope in assay [7] was 2.2e-06 (inactive). Also, the slope in [8] was 0.0059 (inactive). Also, the molecule was called inactive in assay [9].

On to `Cn1nnnc1SCC1=C(C(=O)O)N2C(=O)[C@@H](NC(=O)[C@H](O)c3ccccc3)[C@H]2SC1`, for which the cell count in assay [1] was determined as 634. Also, the inhibition in [1] was -4% (inactive); in [3], -44% (inactive); in [5] it was 11.3% (inactive); in assay [10] it was 22.9% (inactive); in [11] it was 10.3% (inactive); in assay [12], 42% (inactive). Also, the inhibition of aggregation in assay [2] is -4.8% (inactive). Further, the nuclei count in [2] turned out to be 106%; in assay [3], 107%. The z-score in assay [4] (setting [13]) was 1.21; in assay [4] (setting [14]) it was 1.9; in [4] (setting [15]), -1.92. Also, the fluorescence slope in assay [6] was -0.45 (inactive). In addition, the NADPH fluorescence slope in [7] is -5.3e-05 (inactive). In [8], the slope was 0.00577 (inactive). In addition, the result in assay [9] was inactive.

As for `NS(=O)(=O)c1cc2c(cc1Cl)NC(C1C[C@H]3C=C[C@@H]1C3)NS2(=O)=O` (stereo not given in full), the cell count in [1] is 536. Further, the inhibition in assay [1] is -8.9% (inactive); in assay [3], 6.1% (inactive); in assay [5], -6.41% (inactive); in [10] it was 20.5% (inactive); in assay [11], -6.01% (inactive); in assay [12] it was -8.05% (inactive). In addition, the inhibition of aggregation in assay [2] is -11.7% (inactive). For the same molecule, the nuclei count in assay [2] is 102%; in assay [3], 120%. Moreover, the results for the z-score in assay [4] (setting [13]), in [4] (setting [14]) and in assay [4] (setting [15]) were 0.229, 0.164 and 0.0197, respectively. For the same molecule, the fluorescence slope in [6] was -0.525 (inactive). Besides, in assay [7], the NADPH fluorescence slope is -1.3e-05 (inactive). Moreover, in assay [8], the slope was 0.00377 (inactive). Besides, in [9], the call was inactive.
